Measurements as given in a collection of fitness landscapes (doi:10.1126/science.1257360).
In all, about 140,000 sequences were measured (“enrichment ratio after two sorts for PhoP signalling”: median about 0, highest 2% from about 11 on). The entries come from a sample that favours the highest values as a whole.

B1: PhoQ; a variant is named by its letters at X, in order, P23837 (parent)
chain: MKKLLRLFFPLSLRVRFLLATAAVVLVLSLAYGMVALIGYSVSFDKTTFRLLRGESNLFYTLAKWENNKLHVELPENIDKQSPTMTLIYDENGQLLWAQRDVPWLMKMIQPDWLKSNGFHEIEADVNDTSLLLSGDHSIQQQLQEVREDDDDAEMTHSVAVNVYPATSRMPKLTIVVVDTIPVELKSSYMVWSWFIYVLSANLLLVIPLLWVAAWWSLRPIEALAKEVRELEEHNRELLNPATTRELTSLVRNLNRLLKSERERYDKYRTTLTDLTHSLKTPLXXLQXXLRSLRSEKMSVSDAEPVMLEQISRISQQIGYYLHRASMRGGTLLSRELHPVAPLLDNLTSALNKVYQRKGVNISLDISPEISFVGEQNDFVEVMGNVLDNACKYCLEFVEISARQTDEHLYIVVEDDGPGIPLSKREVIFDRGQRVDTLRPGQGVGLAVAREITEQYEGKIVAGESMLGGARMEVIFGRQHSAPKDE

Variants of: B1
Test: enrichment ratio after two sorts for PhoP signalling (ratio (wild type AVST 3.29)); higher = more functional
Details: with PhoP (E. coli)

Variant | enrichment ratio
LITF | ≤ 0.25
ATGN | 3.43
SLVC | ≤ 0.25
GGVC | ≤ 0.25
SNWR | ≤ 0.25
TGVC | 16.8
HEMI | 12.7
SNMH | 11.9
PGVC | ≤ 0.25
HEMV | ≤ 0.25
SNVG | 3.21
HEMR | ≤ 0.25
SNCH | 7.35
SNVC | 11.5
ANPD | ≤ 0.25
TGHW | ≤ 0.25
KVMG | ≤ 0.25
IFMF | ≤ 0.25
WNFI | ≤ 0.25
ILYP | ≤ 0.25
PDCM | ≤ 0.25
SNMW | 3.59
GIVC | 4.3
SNMS | 12
SNLW | 7.18
GNVG | 2.06

Variant | enrichment ratio
GNVC | 11.6
SNMD | 1.49
SNFE | ≤ 0.25
SNMA | 7.05
SNME | 14.4
SNMG | 12.5
SNHE | ≤ 0.25
YALF | 3.8
PCNL | ≤ 0.25
QLCD | ≤ 0.25
TKMD | 0.263
FIAQ | ≤ 0.25
FTMY | 4.04
RWMS | ≤ 0.25
SLMF | 2.69
HEMF | ≤ 0.25
GNMF | 15.2
SQCV | 6.68
SNMF | 19.4
HEPN | 18.8
SNCV | 14.2
GYMF | ≤ 0.25
WQCV | ≤ 0.25
HEPH | ≤ 0.25
GIMF | 6.62
HEVN | ≤ 0.25

Variant | enrichment ratio
EGYW | ≤ 0.25
FYIV | ≤ 0.25
VIWQ | ≤ 0.25
NEFL | ≤ 0.25
HMPY | ≤ 0.25
RMDS | ≤ 0.25
WDAC | ≤ 0.25
ILVT | ≤ 0.25
GQDA | ≤ 0.25
SNLI | 11.3
SNLA | 6.53
SNMV | 18.5
SNMI | 19.8
SRLI | 6.88
SNLS | 11.5
SNLT | 7.56
SNIV | 9.73
SNYV | 0.433
TPLI | ≤ 0.25
SNVA | 6.33
SNMR | 1.49
PWPK | ≤ 0.25
GTKI | ≤ 0.25
MYMW | ≤ 0.25
HSYK | ≤ 0.25
GPQG | ≤ 0.25

Variant | enrichment ratio
KMHW | ≤ 0.25
GDTD | ≤ 0.25
DSIT | ≤ 0.25
NPMD | ≤ 0.25
WFPK | ≤ 0.25
QDRV | ≤ 0.25
DPTF | ≤ 0.25
PMYV | ≤ 0.25
VFLQ | ≤ 0.25
YTLQ | 12.8
VYLQ | ≤ 0.25
GTLQ | 15.2
VTLQ | 11.3
FTLQ | 6.79
GYLQ | ≤ 0.25
TTLQ | 10.7
QPLQ | ≤ 0.25
SQPR | ≤ 0.25
IAGV | ≤ 0.25
HKDW | ≤ 0.25
GERY | ≤ 0.25
SAVR | ≤ 0.25
MMAP | ≤ 0.25
RAVP | ≤ 0.25
WSVY | ≤ 0.25
STPW | ≤ 0.25

Variant | enrichment ratio
KYMG | ≤ 0.25
NING | ≤ 0.25
SLTG | 12.5
SLNG | 0.339
PLTG | ≤ 0.25
RING | ≤ 0.25
TING | 13.9
SIGG | 6.86
WLTG | ≤ 0.25
SING | 13.7
SIMG | 13.2
KYNG | ≤ 0.25
DHDM | ≤ 0.25
DCPT | ≤ 0.25
ELTP | ≤ 0.25
IKSW | ≤ 0.25
GMDV | ≤ 0.25
TNRI | ≤ 0.25
SCYN | ≤ 0.25
YRVE | ≤ 0.25
SFTG | 5.29
STTG | 7.62
SITG | 16.2
SSTG | 12.4
SQTG | 9.26
KYTG | ≤ 0.25

Variant | enrichment ratio
LIWW | ≤ 0.25
TSIP | ≤ 0.25
IDFC | ≤ 0.25
QELP | ≤ 0.25
CSAS | 36.6
TGAS | 14
TDAS | 11.6
ADAS | ≤ 0.25
KSAS | ≤ 0.25
KDAS | ≤ 0.25
NGAS | 0.365
CSAT | ≤ 0.25
RGAS | ≤ 0.25
PRQF | ≤ 0.25
AFYG | ≤ 0.25
EQHW | ≤ 0.25
ESQM | ≤ 0.25
WSTG | ≤ 0.25
PICR | ≤ 0.25
TESQ | 22.8
MMSI | 8.62
QESI | 7.8
MCSK | ≤ 0.25
NESA | ≤ 0.25
QESQ | ≤ 0.25
